# The other results are listed elsewhere or left out. A number with no mark means an inactive call. The source made the active and inactive calls.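 Rule for the calls: active = inhibition of the enzyme GSTO1 above about 75% (limit read from the data); inactive = inhibition below that limit.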
# Target: Glutathione S-transferase omega-1 (Homo sapiens) (UniProt P78417)
# Test: recombinant GSTO1 blockade by competitive ABPP – biochemical, gel ABPP, SE-Rh probe, percent inhibition, late-stage follow-up (AID 463110)
# Conditions: recombinant GSTO1, gel ABPP SE-Rh probe fluorescence; at 1 µM; stronger effect = higher value
# Chain of Glutathione S-transferase omega-1 (Homo sapiens) (P78417 whole entry, looked up): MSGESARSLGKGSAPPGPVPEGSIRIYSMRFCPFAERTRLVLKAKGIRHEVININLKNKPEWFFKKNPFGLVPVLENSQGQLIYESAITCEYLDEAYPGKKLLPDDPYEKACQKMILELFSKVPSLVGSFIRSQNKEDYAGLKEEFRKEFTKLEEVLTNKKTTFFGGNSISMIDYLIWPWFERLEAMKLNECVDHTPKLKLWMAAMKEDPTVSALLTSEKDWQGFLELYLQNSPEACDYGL
row,Structure (SMILES),inhibition
1,Cc1ccc(N(Cc2cc(=O)[nH]c3ccccc23)C(=O)CCl)cc1,36%
2,COc1ccc(C(C(=O)NC2CCCCC2)N(C(=O)CCl)c2ccccc2Cl)cc1 (stereo not given),23%
3,CCC1(CC)Cc2ccccc2-c2nc(CCl)[nH]c(=O)c21,79% (active)
4,O=c1cc(CCl)nc2scc(-c3ccccc3)n12,82% (active)
5,O=C(c1[nH]ncc1-c1ccc(Cl)cc1)C1CO1 (stereo not given),29%
